In all, about 360,000 compounds went through this assay and about 4,600 (1.3%) were called active.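 How the source made its calls: active means percent inhibition above its own plate's cutoff, namely the mean of that plate's compound wells plus 3 SD; inactive means the rest.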 The sample as a whole holds a higher share of actives than the screen did.
Target: Muscarinic acetylcholine receptor M1 (Homo sapiens) (UniProt P11229)
Experiment: CHRM1 blockers of acetylcholine calcium response – CHO-K1 cells, Fluo-8 calcium fluorescence, 1536-well, primary screen (AID 588852);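 further: peak over basal fluorescence ratio during 140 s after agonist addition; 0% = ACh EC80 plus DMSO and 100% = DMSO alone without agonist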
Conditions: CHO-K1 hM1, Fluo-8 calcium fluorescence, ACh EC80 antagonist; at 3 µM; active compounds read high

Chain of Muscarinic acetylcholine receptor M1 (Homo sapiens) (P11229 whole entry, looked up): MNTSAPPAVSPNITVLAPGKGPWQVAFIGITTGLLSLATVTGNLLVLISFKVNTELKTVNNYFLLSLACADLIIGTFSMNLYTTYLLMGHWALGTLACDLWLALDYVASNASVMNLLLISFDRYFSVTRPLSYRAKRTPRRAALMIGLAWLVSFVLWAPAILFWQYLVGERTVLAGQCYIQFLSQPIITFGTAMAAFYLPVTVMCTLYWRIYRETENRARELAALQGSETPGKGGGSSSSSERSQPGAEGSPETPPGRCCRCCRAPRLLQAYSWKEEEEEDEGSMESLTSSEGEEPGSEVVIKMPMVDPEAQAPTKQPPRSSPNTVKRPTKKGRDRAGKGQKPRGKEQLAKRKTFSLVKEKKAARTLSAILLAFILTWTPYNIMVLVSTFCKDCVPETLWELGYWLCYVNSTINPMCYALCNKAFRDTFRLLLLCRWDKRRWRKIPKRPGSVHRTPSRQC

inhibition, inactive:
O=C(Nc1ccccc1Cl)/C(Cl)=C(\Cl)S(=O)c1ccccc1 (centres undefined) -6.91%, CCNC(=O)C1(C)CCCN(C(=O)c2c(C)noc2C)C1 (centres undefined) -8.22%, Cc1cc(OCCN2CCCC2)ccc1C(C)C -3.45%, CCOC(=O)N(Cc1ccccc1)C1CC1 -16%, Cc1ccc(OCCCCN2CCCCC2)c(Br)c1 22.6%, CCCCc1nc(NCc2ccccc2)c(C#N)c2c1CCCC2 -5.37%, COc1ccccc1CNC(=O)CCCn1c(=O)c2ccccc2n(CC(=O)NC2CCCC2)c1=O -13.2%, CCCC[C@@H]1CN=C(N)N1CCCC 8.39%, C[C@H](NC(=O)CC[C@H]1O[C@@H](n2ccc(=O)[nH]c2=O)[C@H](O)[C@@H]1O)c1cccc2ccccc12 -22.7%, CCc1nc2c(OCc3ccc(Cl)cc3Cl)cccn2c1N(C)C(=O)C(C)C 2.38%, COc1cc(C(=O)N(C)Cc2cccc(OC)c2OC)ccc1OCC(=O)Nc1cccc(C(F)(F)F)c1 5.88%, CC1CC(C)CN(CC(=O)N2c3ccccc3CCc3ccccc32)C1 (centres undefined) 4.81%, Cc1cc(Br)cn2c(Cc3ccsc3)c(-c3ccc(C#N)cc3)nc12 -2.47%, O=C(CSc1nc2ccccc2c(=O)n1CCCO)N1CCc2ccccc21 -9.53%, CN(Cc1cnccn1)C(=O)c1cc(COc2cccc(C(F)(F)F)c2)on1 -11.2%, COc1cc2ccccc2cc1C(=O)Nc1ccncc1 -10.8%, CCCN1CNC(=S)N(CCc2ccccc2)C1 -6.28%, CCN(CC)S(=O)(=O)c1ccc(N(C)Cc2cccc(OC)c2OC)nc1 7.81%, O=C(CCCCCn1c(=S)[nH]c2cc3c(cc2c1=O)OCO3)N1CCN(c2ccc(F)cc2)CC1 -8.71%, Cc1ccc(CN2CC(C(=O)NNC(=O)Cn3ccc(C(F)(F)F)n3)CC2=O)cc1 (centres undefined) -4.1%, CCCCN1C(N)=NC[C@@H]1Cc1ccccc1 -1.32%, Cc1cccc(C(=O)OC(C)CN2CCN(C)CC2)c1 (centres undefined) -1.32%, O=C(NC(c1ccc(-c2ccccc2)cc1)c1cnccn1)C1CCN(CCOc2ccc(Cl)cc2Cl)CC1 (centres undefined) -16.7%, Cc1occc(=O)c1OCc1ccc(F)cc1 -6.78%, CCCN1C2CCCC1CC(NC(=O)c1cccc(OC)c1)C2 (centres undefined) -14.2%, CN1C=CC=C/C1=C1\SC(=S)N(Cc2ccccc2)C1=O 19.7%, Cc1ccccc1CNC(=O)CCC(=O)N1Cc2ccccc2Oc2ncccc21 -0.29%, COc1ccc(NC(=O)N2CCC(Cc3ccccc3)CC2)cc1 -2.81%, CCOc1ccc(NC(=O)c2ccc(NC(=O)COC(=O)c3ccc(NC(=O)CC#N)cc3)cc2)cc1 7.32%, CC(NC(=O)c1ccccc1SCC(=O)N1CCCC1)c1ccccc1 (centres undefined) -16.6%, O=C(Cc1ncc(C(F)(F)F)cc1Cl)Nc1cccc(Br)c1 0.3%, O=C(c1ccco1)N1CCN(C(=O)C2c3ccccc3Oc3ccccc32)CC1 11.3%, CC(CN1CCCCC1)c1ccccc1 (centres undefined) -23.4%, O=C(NCCCn1ccnc1)C1CCCN(S(=O)(=O)c2cc(Cl)ccc2Cl)C1 (centres undefined) 5.3%, COCc1c(C(=O)N/N=C(\C)c2ccncc2)nnn1-c1nonc1N -10.9%, Cc1ccc2cc(C)c(N3CCC(C)CC3)nc2c1 1.39%, CCCN(CCC)S(=O)(=O)c1cc2c(cc1Br)CCN2C(=O)CC -3.69%, C/C=C/c1ccc(OCCCCN2CCC(C)CC2)c(OC)c1 10.4%, COc1cccc(C=CC(=O)C=CC=Cc2ccccc2)c1 -3.17%, Cc1ccc(-c2nc3ccc(Br)cn3c2Cc2ccccc2C(F)(F)F)cc1 -2.72%, CC(CCc1ccccc1)NC(=O)c1cnc(Cl)c(Cl)c1 (centres undefined) 2.23%, Cc1ccc(C(=O)NCC(=O)NCc2cc(=O)n(C)c(=O)n2C)cc1 -9.92%, Cc1ccc(C(C)C)cc1OCC(=O)Nc1ccccc1N1CCCC1 -19.6%, OC(c1ccccc1)C(CN1CCOCC1)c1ccccc1 (centres undefined) -25.3%, CCOC(=O)c1cc2cc(C)ccc2[nH]1 6.42%, OC[C@@H]1CN(Cc2ccc(F)cc2)C[C@H](n2cnc3c(NC4CCCC4)ncnc32)O1 -0.24%, Clc1ccccc1Nc1nc(NCc2cccs2)nc2ccsc12 7.85%, O=C(NCCCO)c1cc2c([nH]c3ccccc32)c(-c2ccc(F)cc2)n1 1.06%, CN(C)CCOC1c2ccccc2-c2ccccc21 12.7%, CN[C@H]1C[C@H]2c3cc(Oc4ccccc4C)ccc3CCN2C(=O)[C@H]1[C@H](C)O -8.68%, CCNC(=S)N(CCN(CC)CC)Cc1cc2cc3c(cc2[nH]c1=O)OCO3 -13.5%, Cc1nn(-c2ccccc2)c2sc(C(=O)N(Cc3ccco3)C(C)C(=O)NC(C)(C)C)cc12 (centres undefined) -7.09%, O=C(COc1cccnc1[N+](=O)[O-])Nc1ccc(Cl)cc1F 3.68%, CCC1=Nc2cc(C(=O)NCCCN3CCOCC3)ccc2Sc2ccc(Br)cc21 1.43%, COc1ccc(S(=O)(=O)Nc2cc(C)on2)cc1NC(C)=O -12.3%, Cc1nn(-c2ccccc2)nc1C(=O)OCC(=O)N1CCCCC1C (centres undefined) 3.01%, O=C(NC1CC1)C1=C[C@H](c2coc3ccccc3c2=O)C[C@H](OCCCCO)O1 -2.15%, O=C(CSc1nc2ccccc2o1)N1c2ccccc2Sc2ccc(Cl)cc21 -3.61%, CCC(=C/c1sc2ccc3ccccc3c2[n+]1C)/C=C1\Sc2ccc3ccccc3c2N1C -7.73%, COc1cccc(CN(C)CC(O)COC(c2ccccc2)c2ccccc2C)c1 (centres undefined) 16.4%, CC1=C(C(=O)N(C(C)C)C(C)C)CC(CC(=O)NCCCCc2ccccc2)C(=O)N1CCC1=CCCCC1 (centres undefined) -20.5%, NCCCCC(C(=O)O)N(C(=O)OCc1ccccc1)C(=O)OCc1ccccc1 (centres undefined) 2.44%, COC(=O)c1ccc2nc(-c3cccc(Br)c3)c(Cc3ccc(OC)cc3C)n2c1 -41.3%, C=CCn1c(=O)c2ccccc2n2c(SCC(=O)N3CCCc4ccccc43)nnc12 10.1%, COCC(C)NCc1cc(Br)ccc1OC (centres undefined) -2.87%, CCOC(=O)c1nnn(CC(=O)Nc2cccc(F)c2)c1C(=O)OCC -2.12%, Cc1onc(-c2ccccc2Cl)c1C(=O)OCc1nnc(-c2ccccc2)o1 1.39%, O=C(c1ccc(OC2CCN(C/C=C/c3ccc(F)cc3)CC2)cc1)N1CCCCC1 29.3%, COc1ccc(S(=O)(=O)N2CCCCCC2)cc1C(=O)N(C)Cc1cccc(OC)c1OC -2.19%, CCNC(=O)COC(=O)/C=C/c1c(C)nn(Cc2cccc(OC)c2)c1Cl -14.4%, CCc1ccc[n+](-c2nc([O-])sc2C=O)c1 -4.29%, COc1ccccc1CNC(=O)c1ccc(Cl)c(S(=O)(=O)N2CCCC2)c1 -5.01%

inhibition, active:
CCCCOc1ccc(C(=O)NN2CCN(C)CC2)cc1 44.4%, COC(=O)c1ccc(NC(=O)CSc2nnc(CNc3ccc(OC)cc3)n2C)cc1 64.6%, COc1ccc(CN2C3CCCC2CC(NC(=O)c2cccc(F)c2)C3)cc1 (centres undefined) 32.6%, Cc1ccc(C(C)C)cc1OCCN1CCCC1 53%, CCn1c(CNC(=O)c2cc(OC)c(OC)c(OC)c2)cc2cc(C)ccc21 47.9%, CCC(C)N1C(=O)S/C(=C/c2ccc(Sc3nc4ccccc4[nH]3)o2)C1=O (centres undefined) 32.9%, N=c1c2c3c(sc2nc2n1CCCCC2)CCCC3 89.3%, Nc1c(C(=O)c2cccs2)sc2nsc(SCCN3CCCCC3)c12 44.1%, COc1ccc(CN2CCCC(C(=O)c3ccc(Cl)cc3)C2)cc1Cn1cncn1 (centres undefined) 75.4%, CC(NC(=O)COc1cccnc1[N+](=O)[O-])c1ccc(Cl)cc1Cl (centres undefined) 42.6%, Oc1ccccc1N1CCN(c2ncnc3sc(-c4ccccc4)cc23)CC1 25.7%, c1ccc(-c2ccccc2OCCN2CCCCC2)cc1 33.7%, O=C(NCC1CCCO1)c1cc2c([nH]c3ccccc32)c(-c2ccc(F)cc2)n1 (centres undefined) 42.6%, OCCC1CN(Cc2ccc3nsnc3c2)CCN1C1CCCC1 (centres undefined) 45.8%, CCC(C(=O)Nc1ccc(C(C)C)cc1)c1ccccc1 (centres undefined) 37.1%, CN1CCN(C(=O)N2c3ccccc3CCc3ccccc32)CC1 96.2%, COc1cc(CC(=O)Nc2nc(-c3ccc(F)c(F)c3)cs2)cc(OC)c1OC 32.3%

Source: PubChem BioAssay AID588852 (The Scripps Research Institute Molecular Screening Center, 2011)
